# Source: PubChem BioAssay (NCI)
# This is part of a sample that, as a whole, favours compounds with a hit. Of some 79,000 tested, about 15% had one in any assay. Unmarked numbers belong to inactive results. Active and inactive are the calls of the source. Rule as the data show it: active = growth inhibition above about 70%; inactive = the rest.
# Key:
# [1] = NCI Yeast Anticancer Drug Screen. Data for the rad50 strain (AID 155);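 also: 0% = growth of vehicle-only cultures of the same strain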; settings: S. cerevisiae rad50 strain growth inhibition, stronger effect = higher value
# Method in brief: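 Inhibition values express reduced yeast growth in compound-treated cultures relative to vehicle-treated controls.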
# [2] = NCI Yeast Anticancer Drug Screen. Data for the mec2-1 strain (AID 157); settings: S. cerevisiae mec2-1 strain, stronger effect = higher value
# Method in brief: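 Vehicle-treated cultures served as reference for growth inhibition of compound-exposed mec2-1 yeast.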
# [3] = NCI Yeast Anticancer Drug Screen. Data for the sgs1 mgt1 strain (AID 161);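 also: 0% = growth of cultures given vehicle only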; settings: S. cerevisiae sgs1 mgt1 strain, stronger effect = higher value
# Method in brief: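 Test agents were incubated with a DNA-repair-mutant yeast strain. Growth was then read and compared against vehicle-treated controls.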
# [4] = NCI Yeast Anticancer Drug Screen. Data for the cln2 rad14 strain (AID 165);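 also: 0% = growth equal to vehicle treated cultures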; settings: S. cerevisiae cln2 rad14 strain, stronger effect = higher value
# Method in brief: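 Each compound was tested on cln2 rad14 yeast. Inhibition of growth was calculated against vehicle-exposed controls.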
# [5] = NCI Yeast Anticancer Drug Screen. Data for the bub3 strain (AID 167); settings: S. cerevisiae bub3 mutant strain, stronger effect = higher value
# Method in brief: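 Steps: expose the mutant yeast strain to compound; grow alongside vehicle-treated cultures; measure growth; express inhibition against the vehicle cultures.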
# [6] = NCI Yeast Anticancer Drug Screen. Data for the mlh1 rad18 strain (AID 175); settings: S. cerevisiae mlh1 rad18 strain growth inhibition, stronger effect = higher value
# Method in brief: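 Vehicle-treated cultures served as the reference for growth inhibition in a yeast strain carrying DNA damage repair alterations exposed to each compound.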
# [7] = at 5.0 µM (retest, dose inferred, filed as 0.5)
# [8] = at 50.0 µM (retest, dose inferred, filed as 5.0)
SMILES,"growth inhibition [1, 7]","growth inhibition [1, 8]",growth inhibition ([1]; at 50.0 µM),"growth inhibition [2, 7]","growth inhibition [2, 8]",growth inhibition ([2]; at 50.0 µM),"growth inhibition [3, 7]","growth inhibition [3, 8]",growth inhibition ([3]; at 50.0 µM),"growth inhibition [4, 7]","growth inhibition [4, 8]",growth inhibition ([4]; at 50.0 µM),"growth inhibition [5, 7]","growth inhibition [5, 8]",growth inhibition ([5]; at 50.0 µM),"growth inhibition [6, 7]","growth inhibition [6, 8]",growth inhibition ([6]; at 50.0 µM)
N#CC(Cl)CS(=O)(=O)c1ccccc1 (stereo not drawn),81% (active),100% (active),99.5% (active),96% (active),100% (active),99.5% (active),31%,99% (active),99.5% (active),49%,99% (active),99.2% (active),95% (active),100% (active),95.2% (active),88% (active),100% (active),99.5% (active)
NC(=O)NNC(=O)NNC(N)=O,-4%,9%,0.95%,-2%,1%,-4.8%,3%,4%,-20.2%,-1%,3%,70.8% (active),-4%,-8%,-3.5%,-3%,9%,-3.85%
CCO/C=C1\C(=O)C=C(C)CC1c1ccc(OC)c(OC)c1OC (stereo not drawn),3%,84% (active),53.1%,4%,81% (active),38%,7%,86% (active),47.6%,-5%,55%,16.6%,-8%,80% (active),41.7%,4%,88% (active),86.7% (active)
CN(C)CCNc1ccc([N+](=O)[O-])c2nc3ccccc3c(N)c12,-34%,-7%,-1.9%,-37%,6%,-40.8%,34%,-24%,45.9%,-17%,0%,8.55%,-8%,12%,-7.15%,-53%,-10%,65.8%
O=C(NCc1ccccc1)C1C(=O)N(Cc2ccccc2)C(=O)/C1=N/O (stereo not drawn),-16%,-1%,-17.1%,2%,1%,16.8%,-14%,-22%,35.2%,-4%,-1%,-22.5%,2%,-1%,31.6%,-2%,-3%,12.8%
CCOC(=O)C(=Cc1ccccc1Br)C(=O)OCC,16%,92% (active),78.5% (active),33%,94% (active),92.5% (active),20%,-18%,96.5% (active),17%,93% (active),67.8%,26%,96% (active),95.7% (active),14%,97% (active),96.2% (active)
CCOC(=O)c1cnc2ccc(C3CCCCC3)cc2c1Nc1ccc2c(c1)OCO2,-15%,91% (active),11.1%,-4%,95% (active),-8.35%,-23%,96% (active),5.15%,-9%,92% (active),-12.8%,3%,93% (active),-7.25%,-3%,93% (active),25.4%
CC(=O)c1cccc(NC2C(N)C(NC(=O)N(C)C)(C(C)O)C(C)(O)C2(O)COC(=O)c2c(C)cccc2O)c1 (stereo not drawn),42%,96% (active),93% (active),17%,98% (active),94.5% (active),44%,97% (active),94.6% (active),21%,96% (active),92% (active),36%,98% (active),93.8% (active),47%,97% (active),93.2% (active)
OC1(c2ccccc2)c2ccccc2C(O)(c2ccccc2)c2cc3c(cc21)CCCC3 (stereo not drawn),81% (active),96% (active),96.8% (active),28%,98% (active),97.5% (active),17%,98% (active),97.7% (active),-3%,97% (active),97.7% (active),17%,98% (active),96% (active),51%,96% (active),96.8% (active)
CC(C)(C)C(=O)CC(=O)C(F)(F)C(F)(F)C(F)(F)F.[Ag],97% (active),98% (active),91.8% (active),99% (active),99% (active),93% (active),99% (active),99% (active),90% (active),92% (active),99% (active),89.6% (active),98% (active),98% (active),87.8% (active),98% (active),98% (active),88.4% (active)
Cc1ccccc1C(=O)c1ccc(O)c2ccccc12,-6%,90% (active),99.4% (active),4%,82% (active),94.5% (active),9%,94% (active),64.3%,-10%,65%,29.3%,,,,32%,94% (active),99.4% (active)
Nc1ccc2[nH]c3ccccc3c2c1,-4%,6%,92.3% (active),0%,1%,-17.6%,-9%,0%,40.2%,-5%,3%,-38%,-1%,18%,25.2%,0%,29%,16.8%
O=C(Nc1cc(Cl)cc(Cl)c1)C(F)(F)F,27%,98% (active),83.9% (active),34%,100% (active),87.5% (active),37%,99% (active),96.4% (active),9%,99% (active),92.4% (active),96% (active),99% (active),85% (active),59%,99% (active),97.4% (active)
Cc1cc(Oc2nc(Cl)nc(C(Cl)(Cl)Cl)c2Cl)cc(C)c1N(C)C (tested in a mixture with another compound),-5%,10%,92.8% (active),-6%,-3%,95.8% (active),-2%,10%,95.5% (active),-12%,-9%,91.9% (active),,,,-8%,-5%,95.7% (active)
C=C1CC2(CCCC3(CC(=C)C(=O)O3)C2(C)C)OC1=O (stereo not drawn),20%,96% (active),33%,14%,98% (active),38.4%,57%,97% (active),38.8%,15%,96% (active),23.1%,7%,96% (active),44.6%,12%,97% (active),66.6%
Cc1c2cnccc2c(C)c2c1sc1ccccc12,92% (active),88% (active),96.5% (active),80% (active),96% (active),73.5% (active),87% (active),96% (active),90.2% (active),65%,91% (active),75.5% (active),,,,96% (active),92% (active),97.7% (active)
c1ccc(-c2cc(-c3cc(-c4ccccn4)[nH]n3)n[nH]2)nc1,5%,4%,17.2%,0%,-11%,0.75%,0%,18%,23.5%,-1%,-16%,9.05%,4%,7%,3.4%,-5%,4%,19.6%
C=C(CN(C)C)C(=O)c1ccccc1Cl,-10%,90% (active),90.8% (active),-15%,80% (active),92.7% (active),15%,95% (active),92.5% (active),-10%,25%,7.9%,-14%,96% (active),70.6% (active),46%,98% (active),98.1% (active)
CCOCCC(=O)N1c2ccccc2CC1c1c[nH]c2ccccc12 (stereo not drawn),-6%,36%,74.3% (active),-9%,32%,4.65%,-8%,59%,51.6%,-57%,36%,8.45%,-8%,48%,0.45%,-4%,34%,67.1%
O=C1c2cc(F)ccc2-c2c(F)cc(F)c(F)c21,8%,7%,82.3% (active),6%,5%,55.9%,2%,4%,41%,3%,-6%,34.9%,,,,4%,7%,46.8%
